# Compounds with a hit are over-represented: about 6.9% of the library has one in this group of screens.
# CSC inhib = cancer stem cell inhibition | cancer stem cell-like cells viability, luminescence | 1.1% of 300,000 active | inhibition, % at 7.5 µM; in the data active means inhibition above about 75%; tested in HMLE shEcad cells
# Mdm2 MdmX PPI = disrupts the human Mdm2-MdmX interaction; O15151+Q00987; AID 485346; inhibition, % at 8 µM; 3% of 330,000 active; SaOS-2 split-luciferase Mdm2/MdmX complementation, luminescence;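 active means inhibition of at least 50% at 8 µM in the primary screen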
# Target sequence (O15151 whole entry, looked up): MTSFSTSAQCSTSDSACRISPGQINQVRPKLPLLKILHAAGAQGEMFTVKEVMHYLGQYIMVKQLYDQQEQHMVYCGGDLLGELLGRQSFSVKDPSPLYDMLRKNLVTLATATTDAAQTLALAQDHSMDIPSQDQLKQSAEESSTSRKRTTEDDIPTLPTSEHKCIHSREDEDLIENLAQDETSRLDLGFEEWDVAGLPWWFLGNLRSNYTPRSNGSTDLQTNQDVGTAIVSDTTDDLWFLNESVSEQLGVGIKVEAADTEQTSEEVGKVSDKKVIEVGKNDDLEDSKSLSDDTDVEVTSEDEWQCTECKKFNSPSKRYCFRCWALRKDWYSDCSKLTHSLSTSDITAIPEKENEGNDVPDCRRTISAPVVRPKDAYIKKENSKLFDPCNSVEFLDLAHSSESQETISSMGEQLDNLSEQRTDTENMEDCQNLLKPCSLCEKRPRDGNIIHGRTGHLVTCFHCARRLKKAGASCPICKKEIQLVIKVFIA
# Target sequence (Q00987 whole entry, looked up): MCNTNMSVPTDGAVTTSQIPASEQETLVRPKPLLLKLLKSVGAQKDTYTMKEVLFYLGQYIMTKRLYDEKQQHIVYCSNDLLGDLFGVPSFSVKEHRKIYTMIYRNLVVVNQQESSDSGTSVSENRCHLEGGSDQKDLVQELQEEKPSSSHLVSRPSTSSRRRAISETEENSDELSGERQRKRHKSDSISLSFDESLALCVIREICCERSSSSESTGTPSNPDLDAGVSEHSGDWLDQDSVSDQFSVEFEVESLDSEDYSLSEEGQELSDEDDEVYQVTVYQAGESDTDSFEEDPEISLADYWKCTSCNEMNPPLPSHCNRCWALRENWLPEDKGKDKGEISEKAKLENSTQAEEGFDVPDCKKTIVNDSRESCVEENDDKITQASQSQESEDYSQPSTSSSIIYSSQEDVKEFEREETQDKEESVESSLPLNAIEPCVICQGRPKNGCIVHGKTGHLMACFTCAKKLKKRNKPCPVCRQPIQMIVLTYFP
# MPTP block = permeability transition pore inhibition; isolated mouse mitochondria, Ca2+ swelling absorbance, 30 min; inhibition, % at 10 µM; 1.4% of 360,000 active; AID 602449;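 active means inhibition of 50% or more, scaled per plate between neutral and stimulator controls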;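 further: 0% = DMSO wells given calcium and 100% = 1 mM EGTA wells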
# GRIN3A LBD mod = modulates the human NR3A ligand-binding domain | NR3A LBD differential scanning fluorimetry, Tm shift; 0% = protein alone, 100% = glycine-bound protein | Tm shift relative to glycine control, % at 25 µM | 2.5% of 340,000 active;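 active means melting temperature shift of at least 10% of the positive control shift, at one fixed dose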
# SKKanGAS inh = blocks kanamycin growth of S. pyogenes SKKanGAS strain | BacTiter-Glo, 6 h | inhibition, % at 7.5 µM | 1.3% of 300,000 active | AID 1662;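 active means mean replicate score, as percent of positive control median, at least 50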;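 further: strain carries kanamycin resistance gene driven by streptokinase promoter and grows in 40 µg/ml kanamycin; loss of luminescence reflects streptokinase promoter inhibition or plain growth inhibition; 0% = median of DMSO wells and 100% = positive control at its reference dose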
# Beta cell apopt = blocks beta cell apoptosis; INS-1E cytokine-induced death, ATP luminescence, 48 h; percent of positive-control rescue, neutral wells zero; AID 435005; protection from apoptosis, % (no concentration beside the values); 0.8% of 300,000 active;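 active means Every replicate reaches about 75%, or at least half do and their mean reaches it too, limit read from the data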;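 further: 0% = cytokine-treated negative control wells and 100% = positive control rescue; higher means more ATP so stronger rescue from cytokine killing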
# Numbers without * were called inactive; . = no result given.
SMILES,CSC inhib,Mdm2 MdmX PPI,MPTP block,GRIN3A LBD mod,SKKanGAS inh,Beta cell apopt
COc1ccc(NC(=O)COC(=O)CCCOc2ccc(Cl)cc2Cl)cc1,-12,3,1,27*,-5,.
c1ccc2c(c1)ncn2Cc1nnc2sc(-c3ccc4c(c3)OCO4)nn12,-1,1,0,-1,-5,2
COc1ccc(C(=O)NCCc2nnc3ccc(SCC(=O)NCCc4ccc(OC)c(OC)c4)nn23)cc1,-5,13,0,-1,-2,-11
CCC/C=N/NC(=O)c1ccccc1O,-7,11,0,-1,3,2
NS(=O)(=O)c1ccc(NC(=O)COc2cccc3ccccc23)cc1,-6,2,1,16*,5,-4
COc1ccc(N/C(N)=N/c2nc(C)cc(C)n2)cc1,.,.,-1,.,.,.
CCCn1c(NC(=O)c2ccc(F)cc2)nc2ccccc21,-1,14,-1,4,26,30
O=C(N/N=C/c1ccc(OC(F)F)cc1)c1ccc(CSc2nc3ccccc3[nH]2)cc1,14,15,12,26*,26,-1
C[C@H](CO)N1C[C@H](C)[C@H](CN(C)Cc2ccc(Oc3ccccc3)cc2)Oc2ccc(NC(=O)Nc3cccc4ccccc34)cc2CC1=O,22,49,1,12*,.,32
Cc1ccc2c(Cl)cc(Cl)c(OCC(=O)NC(C)(C)C)c2n1,-3,-1,-6,-18,50*,-8
O=C(NCCN1CCCC1)C1CC(=O)N(C2CCCCC2)C1 (configuration not stated),8,0,-2,19*,-9,-4
CCNC(=O)C1(C)CCN(C(=O)c2cccc(C(F)(F)F)c2)C1 (configuration not stated),.,.,0,.,.,.
COc1ccc(/C=N/NC(=O)c2ccc(O)cc2O)cc1CSc1ccccn1,16,-2,-1,21*,-2,-3
COc1cccc(C(=O)Nc2ccc(-c3nnc(-c4ccco4)o3)cc2)c1,-6,7,-13,10*,23,5
Cc1ccccc1OCc1nc2ccccc2c(=O)n1/N=C/c1cn[nH]c1-c1ccccc1,25,14,1,-3,39,0
N/C(=N\OC(=O)c1ccc(Cl)cc1[N+](=O)[O-])c1ccccn1,-2,-78,0,0,-1,5
COc1cccc(N2C(N)=NC(N)=NC2(C)C)c1,1,-16,2,1,95*,4
COc1ccccc1C(=O)NNC(=O)CCC(=O)NCc1ccccc1,-6,8,0,12*,1,-1
COc1ccc(/C=C/C(=O)OCc2csc(-c3ccccc3)n2)cc1OC,-4,16,0,18*,7,0
O=C(Nc1ccc(-c2cn3ccsc3n2)cc1)C1CC1,-2,-93,2,15*,4,-1
Cc1[nH]n(C(N)=S)c(=O)c1N=Nc1cc(-c2ccc(Br)cc2)[nH]n1,4,7,0,24*,35,14
c1ccc(-c2nnc(-c3ccccc3)nn2)cc1,2,-191,0,-4,0,-5
Cc1ccc(NC(=O)COC(=O)c2sccc2C)cc1S(=O)(=O)N1CCOCC1,.,-10,5,-22,-1,-14
O=C(CCCN1C(=O)/C(=C\c2cccs2)SC1=S)Nc1ccccc1O,.,.,4,.,.,.
C=C[C@@H]1c2c(F)cccc2N(S(=O)(=O)c2ccc(C)cc2)[C@H](c2ccc(OC(C)=O)cc2)C1(C#N)C#N,112*,37,0,-3,.,-1
COc1cc(/C=N/NC(=O)c2c(C)nnn2-c2nonc2N)ccc1O,-10,37,-1,14*,-1,1
N#C/C(=C\c1ccc(-c2cccc([N+](=O)[O-])c2)o1)C(=O)Nc1nc(-c2cccs2)cs1,5,-8,4,11*,10,5
Cc1ccc(S(=O)(=O)NCCC(=O)NC2CCCCCC2)cc1,.,3,0,0,.,.
CC(C)(C)N1C(=O)[C@H]2[C@@H](c3ccc(Br)cc3)N3C(=O)N(c4cccc(Br)c4)C(=O)[C@@]3(Cc3ccccc3)[C@H]2C1=O,-13,27,-1,10*,-2,1
